MPTP block: inhibitors of mitochondrial permeability transition pore; isolated mouse mitochondria, Ca2+ swelling absorbance, 30 min; 360,000 compounds, 1.4% hits; inhibition, % at 10 µM; AID 602449;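 active = inhibition of 50% or more, scaled per plate between neutral and stimulator controls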;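 also: 0% = DMSO wells given calcium and 100% = 1 mM EGTA wells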
tim23-1 inh: inhibits growth of tim23-1 mutant yeast | S. cerevisiae tim23-1 growth, BacTiter-Glo luminescence, 24 h | inhibition, % at 20 µM | 330,000 compounds, 1.3% hits | AID 463212;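 active = growth inhibition of the mutant yeast at or above 50%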;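 also: temperature-sensitive mutant grown at 25 °C; plate controls were DMSO-treated mutant yeast for no effect and medium wells lacking yeast for full effect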
tim10-1 inh: growth inhibitors of tim10-1 mutant yeast; inhibition, % at 20 µM; S. cerevisiae tim10-1 ts strain growth, BacTiter-Glo, 24 h; AID 463190; 330,000 compounds, 2.2% hits;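 active = inhibition of at least 40%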;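 also: mutant grown at 25 °C; 0% = DMSO wells with yeast and 100% = wells holding no yeast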
Mdm2-MdmX inh: inhibitors of human Mdm2/MdmX interaction; SaOS-2 split-luciferase Mdm2/MdmX complementation, luminescence; inhibition, % at 8 µM; AID 485346; 330,000 compounds, 3% hits; O15151+Q00987;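 active = inhibition of at least 50% at 8 µM in the primary screen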
Target sequence (O15151 whole entry, looked up): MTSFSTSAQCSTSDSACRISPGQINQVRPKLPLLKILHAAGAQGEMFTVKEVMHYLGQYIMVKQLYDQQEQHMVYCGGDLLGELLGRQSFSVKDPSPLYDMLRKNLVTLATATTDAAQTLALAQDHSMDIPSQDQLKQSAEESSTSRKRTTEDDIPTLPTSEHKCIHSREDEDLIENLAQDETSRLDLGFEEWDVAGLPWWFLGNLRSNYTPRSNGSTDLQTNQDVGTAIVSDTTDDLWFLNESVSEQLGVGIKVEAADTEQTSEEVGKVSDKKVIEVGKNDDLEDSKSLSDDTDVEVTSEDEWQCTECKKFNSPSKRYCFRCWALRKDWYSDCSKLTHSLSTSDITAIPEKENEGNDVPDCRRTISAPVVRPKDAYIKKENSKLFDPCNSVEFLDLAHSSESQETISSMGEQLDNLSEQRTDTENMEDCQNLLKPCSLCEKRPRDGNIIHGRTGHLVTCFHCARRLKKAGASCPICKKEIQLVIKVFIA
Target sequence (Q00987 whole entry, looked up): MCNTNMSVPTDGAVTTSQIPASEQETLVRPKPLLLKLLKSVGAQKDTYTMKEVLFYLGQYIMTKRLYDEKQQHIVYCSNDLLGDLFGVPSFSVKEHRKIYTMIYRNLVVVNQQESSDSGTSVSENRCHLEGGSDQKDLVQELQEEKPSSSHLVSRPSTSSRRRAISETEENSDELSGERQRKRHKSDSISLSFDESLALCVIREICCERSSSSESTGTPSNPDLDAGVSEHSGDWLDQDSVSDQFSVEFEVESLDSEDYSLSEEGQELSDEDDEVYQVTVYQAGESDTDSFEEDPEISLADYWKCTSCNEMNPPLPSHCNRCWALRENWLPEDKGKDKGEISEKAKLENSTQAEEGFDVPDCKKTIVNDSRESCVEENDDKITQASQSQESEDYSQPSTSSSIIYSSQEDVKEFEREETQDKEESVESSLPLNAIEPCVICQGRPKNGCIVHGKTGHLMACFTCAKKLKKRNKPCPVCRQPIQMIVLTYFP
TIM10 inh: growth inhibitors of TIM10 yeast strain | S. cerevisiae TIM10 strain growth, BacTiter-Glo luminescence, 24 h | inhibition, % at 10 µM | 330,000 compounds, 1.4% hits | AID 463195;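 active = inhibition of 40% or more at the single tested concentration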;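 also: wild-type TIM10 isogenic control strain grown at permissive 25 °C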
tim10-1 conf: tim10-1 yeast growth inhibition, confirmed; 7,400 compounds, 56% hits; inhibition, % at 20 µM; S. cerevisiae tim10-1 ts strain growth, BacTiter-Glo, 24 h; shares compounds with tim10-1 inh; AID 463213;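 active = inhibition of yeast growth at or above a set limit in either of two repeat tests at 20 µM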;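 also: tim10-1 mutant grown at permissive 25 °C to find synthetic lethal compounds; 0% = DMSO yeast wells and 100% = medium wells without yeast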
tim10 confirm: TIM10 yeast growth inhibition, confirmed; 4,600 compounds, 63% hits; shares compounds with TIM10 inh; AID 463215; inhibition, % at 10 µM; S. cerevisiae tim10 strain growth, BacTiter-Glo luminescence, 24 h;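 active = inhibition of yeast growth at or above a set limit in either of two replicates at 10 µM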;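 also: this counterscreen used the strain with wild-type TIM10; 0% = yeast with DMSO and 100% = medium wells lacking yeast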
Active calls of the source: *; · = not tested or not shown. This is a sample that favours compounds with a hit; in the whole collection about 6.3% have one here.

SMILES | MPTP block | tim23-1 inh | tim10-1 inh | Mdm2-MdmX inh | TIM10 inh | tim10-1 conf | tim10 confirm
NC(=O)c1cc([N+](=O)[O-])ccc1NCc1ccc(N)cc1 | 1.4 | 29.7 | 57.0* | 30.5 | 54.0* | 48.5* | 64.8*
CCCN1C(=O)/C(=C/c2ccc(N3CCCC3)c(C)c2)NC1=S | 5.7 | 21.4 | 38.5 | 21.4 | 28.3 | · | ·
CC/C(=N\NC(=S)Nc1cccc(C)c1)c1ccccc1 | 3.1 | 41.6 | 59.9* | -7.3 | 47.6* | 38.7* | 53.5*
O=c1c2sc(-c3ccccc3)cc2nc2n1CCC2 | 0.1 | 49.6 | 64.0* | -57.2 | 77.8* | 65.0* | 73.3*
COc1cccc(NC(=S)NN=C2CCCCCC2)c1 | -1.8 | 34.5 | 44.9* | -87.3 | 41.0* | 36.5* | 30.8
CC1(C(=O)NCc2ccccc2)CSCC(=O)N1Cc1cccs1 (stereo unspecified) | 3.3 | · | · | · | · | · | ·
N#Cc1ccccc1COC(=O)c1cc(=O)c2ccccc2o1 | 0.3 | 16.9 | 29.0 | -11.4 | 4.3 | · | ·
COc1ccc(NC(=O)C2(C)Cc3c(-c4cccc(C(N)=O)c4)ccnc3O2)cc1 (stereo unspecified) | 0.3 | · | · | · | · | · | ·
CC(C)CCn1nc(C(=O)Nc2nc3c(s2)CCCC3)c2ccccc2c1=O | -0.4 | 10.7 | 21.4 | 49.4 | 18.3 | · | ·
CN(C)S(=O)(=O)Oc1cccc(C(=O)Nc2cccc(Cl)c2)c1 | 16.5 | 45.7 | 55.4* | -49.2 | 77.0* | 46.3* | 72.3*
COc1ccc(-c2sc3ccc(OC)cc3c2-c2ccc(OCCN3CCOCC3)cc2)cc1 | -1.7 | 28.2 | 23.8 | 45.8 | 5.5 | · | ·
COc1ccccc1C/C(N)=N/OC(=O)COc1cccc(C)c1 | -1.4 | 21.3 | 43.0* | 3.0 | 51.1* | 21.5 | -18.0
Cc1cc(OCC(=O)NNC(=S)NC(=O)c2cccs2)ccc1Cl | 3.5 | 31.1 | 27.9 | 29.7 | 23.2 | · | ·
CCN(CC)CCN(C(=O)c1ccc(S(=O)(=O)N(C)C2CCCCC2)cc1)c1nc2ccc(OC)cc2s1 | 1.1 | 41.9 | 58.5* | 13.3 | 48.0* | 42.5* | 37.8*
O=C(/C=C/c1ccco1)Nc1ccccc1N1CCCCC1 | 2.0 | 41.4 | 60.9* | 0.3 | 53.7* | 57.8* | 50.5*
Cc1ccc(C)n1-c1nn(S(=O)(=O)c2cccc3cccnc23)c2cccc(F)c12 | 5.7 | 27.0 | 12.5 | 31.4 | 15.9 | · | ·
O=C(NCc1ccco1)c1ccc2sc([C@@H]3O[C@H](CO)[C@H](O)[C@H](O)[C@H]3O)nc2c1 | -0.6 | · | · | · | · | · | ·
Cc1cc([N+](=O)[O-])ccc1P(=O)(O)c1ccc([N+](=O)[O-])cc1C | 4.1 | · | · | · | · | · | ·
NC(=O)/C=C/C(=O)Nc1ccc(Cl)cc1 | 0.9 | 33.6 | 61.0* | -3.9 | 55.4* | 61.1* | 55.5*
O=C(c1ccccc1Nc1ccc(SC(F)F)cc1)N1CCCCCC1 | -1.6 | 38.1 | 43.9* | 12.0 | 51.1* | 33.6* | 33.4*
[O-]/C(=C(\C(=S)Nc1cccc2ccccc12)[n+]1cccc(CO)c1)c1ccc(Cl)s1 | 3.4 | · | · | · | · | · | ·
CN(C)c1ccc(-c2cccc(C3CC=CC4C3C(=O)N(Cc3ccccc3)C4c3ccc4ccccc4c3)c2)cc1 (stereo unspecified) | 0.8 | 9.8 | 8.9 | 17.7 | 10.0 | · | ·
CCCCNC(=O)C1c2ccccc2OCC(=O)N1Cc1ccc2c(c1)OCO2 (stereo unspecified) | -0.5 | · | · | · | · | · | ·
O=C(NC12CC3CC(CC(C3)C1)C2)c1ccc(-c2cccc(Cl)c2)o1 | 40.8 | 47.3 | 47.3* | 27.8 | 46.7* | 35.6* | -17.5
Cc1ccc(Cn2ncc3c(N4CCN(CC#N)CC4)ncnc32)cc1 | 0.1 | 12.5 | 20.7 | -2.2 | 4.3 | · | ·
SMILES | MPTP block | tim23-1 inh | tim10-1 inh | Mdm2-MdmX inh | TIM10 inh | tim10-1 conf | tim10 confirm
O=C1SC(SCc2ccccc2)=N/C1=C\c1ccc(C(=O)O)cc1 | 0.1 | 21.1 | 6.7 | -2.8 | 21.9 | · | ·
S=c1[nH]nc(C2CCCCC2)n1/N=C/c1cccs1 | -0.5 | 38.4 | 43.2* | 3.9 | 41.5* | 11.3 | 39.8*
CCn1c(C)c(/C=N/Nc2nc3ccccc3s2)c2ccccc21 | 1.0 | 20.8 | 48.2* | 23.9 | 42.5* | 25.2 | 27.3
O=c1ccc2cc(S(=O)(=O)N3CCN(c4cc(Cl)ccc4Cl)CC3)ccc2o1 | -1.8 | 25.4 | 41.6* | 7.1 | 42.0* | 23.9 | 38.8*
Cc1c(C)c2ccc(OCC(=O)NCCc3c[nH]c4ccccc34)cc2oc1=O | 0.1 | · | · | · | · | · | ·
c1csc(C2Nc3cccc4cccc(c34)N2)c1 | -1.3 | 40.3 | 53.1* | 21.3 | 48.3* | 51.6* | -2.0
O=C(Nc1cccc(S(=O)(=O)N2CCCC2)c1)c1ccc2ccccc2n1 | 0.2 | -2.3 | 46.5* | -0.9 | 43.0* | 36.5* | 38.5*
CN1C(=O)C(O)(CC(=O)c2cccc(-n3cccc3)c2)c2ccccc21 (stereo unspecified) | -0.8 | 29.8 | 50.6* | -2.0 | 46.1* | 38.3* | 29.4
Cc1cccc(C)c1-n1nnnc1C1(C)CCC(=O)N1CC1CCCCC1 (stereo unspecified) | 0.2 | · | · | · | · | · | ·
COc1ccc(C(O)c2nc(-c3ccc4ccccc4c3)cs2)cc1 (stereo unspecified) | 0.9 | · | · | · | · | · | ·
c1ccc(-c2c(-c3ccccc3)n(Cc3ccco3)c3ncnc(NCCCn4ccnc4)c23)cc1 | -3.5 | -30.5 | 40.4* | 46.9 | 45.3* | 37.6* | 10.6
COc1ccc([C@@H]2C[C@H]3[C@@H](CN2S(=O)(=O)c2ccccc2)C(=O)C[C@@H](c2ccc(OC)cc2)N3S(=O)(=O)c2ccccc2)cc1 | 0.6 | · | · | · | · | · | ·
Cc1ccc(C(=O)ON=C2CCN(c3ccc([N+](=O)[O-])cc3)CC2)cc1 | 0.2 | 45.9 | 52.5* | 5.1 | 60.6* | 48.8* | 62.8*
CCCCNS(=O)(=O)c1ccc2nc(SCC(N)=O)[nH]c2c1 | -0.5 | 25.8 | -6.3 | -29.9 | 3.4 | · | ·
C#CCN(C[C@@H]1[C@@H](OC(=O)NCc2ccco2)[C@@H](OC(=O)NCc2ccco2)CN(C(=O)OC(C)C)N1C(=O)OC(C)C)S(=O)(=O)c1ccc(C)cc1 | -0.1 | · | · | · | · | · | ·
Cc1ccc(Oc2nnc(-c3ccccc3)c3ccccc23)cc1 | 2.1 | 40.6 | 51.1* | 14.4 | 41.0* | 41.2* | 50.3*
COc1ccc2c(C)nc(N/C(N)=N/S(=O)(=O)c3ccc(C)cc3)nc2c1 | 0.5 | 32.2 | 30.3 | -3.9 | 12.5 | · | ·
O=C(O)CN1C(=O)c2ccc(Oc3ccc([N+](=O)[O-])cc3)cc2C1=O | -0.9 | 15.0 | 16.3 | 22.7 | 0.7 | · | ·
Cc1cc(-c2ccc(C)c(S(=O)(=O)N3CCN(c4ccc([N+](=O)[O-])cc4)CC3)c2)on1 | 0.9 | 14.9 | 21.8 | 14.1 | 3.2 | · | ·
O=S(=O)(O)c1ccc2c(c1)C(C(Cl)(Cl)Cl)OC(C(Cl)(Cl)Cl)O2 (stereo unspecified) | -0.4 | · | · | · | · | · | ·
CC(=O)Nc1ccc(C(=O)OCc2ccccc2Cl)cc1 | 3.3 | 36.4 | 53.9* | -7.0 | 42.5* | 26.0 | 34.4*
Cc1cc(N2C(=O)C=CC2=O)c([N+](=O)[O-])cc1C | 11.9 | 3.6 | 95.3* | -10.0 | 82.8* | 93.4* | 95.1*
COc1ccc(-c2nn(-c3ccccc3)cc2C(=O)O)cc1 | -0.1 | 5.8 | -17.8 | 12.4 | -3.5 | · | ·
Cc1cccc(NC(=S)N/N=C2/CCCCc3ccccc32)c1 | 2.8 | 46.1 | 51.0* | 26.2 | 47.1* | 37.4* | 4.2
O=C(Nc1ccc2c(c1)OCO2)C1CCCN(c2nc3ccccc3s2)C1 (stereo unspecified) | -0.1 | 44.7 | 48.0* | 13.3 | 44.7* | 35.5* | 37.8*

High-throughput results from PubChem BioAssay.
